# Screens: PubChem BioAssay, National Center for Advancing Translational Sciences (NCATS)
# Only some compounds are listed: those with a hit (about 2.4% of all), similar ones and a draw of the others.
# PGK inhibitor = blocks T. brucei phosphoglycerate kinase; P07378; PGK/GAPDH coupled, Kinase-Glo luminescence, 60 min; Potency, µM (titrated, usually from 57.5 µM), for inactives: at the top dose activity change, negative = inhibition, actives largely listed as inhibitors; 380,000 tested, 0.043% active; AID 602233; also: % is scaled to controls: 0 for no effect and ±100 for the full control effect; nearly all actives have a fitted effect of over 60% in size
#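 Luminescent ATP detection (Kinase-Glo Plus) follows a 60-minute room-temperature incubation, with wells lacking PGK as controls. Buffer: 100 mM TEA (pH 7.6), 5 mM MgCl2, 0.01% Tween-20. Coupling enzyme GAPDH (100 nM final) supplies unstable 1,3-BPG in-well.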
# Pol eta inh = inhibitors of human DNA polymerase eta. 390,000 tested, 1.2% active. Potency, µM (top dose mostly 114 µM), without a hit: at the highest dose activity change, negative = inhibition, actives largely listed as inhibitors. recombinant Pol eta, fluorescent DNA replication assay; also: % is scaled to controls: 0 for no effect and ±100 for the full control effect
# Target sequence (Q9Y253 whole entry, looked up): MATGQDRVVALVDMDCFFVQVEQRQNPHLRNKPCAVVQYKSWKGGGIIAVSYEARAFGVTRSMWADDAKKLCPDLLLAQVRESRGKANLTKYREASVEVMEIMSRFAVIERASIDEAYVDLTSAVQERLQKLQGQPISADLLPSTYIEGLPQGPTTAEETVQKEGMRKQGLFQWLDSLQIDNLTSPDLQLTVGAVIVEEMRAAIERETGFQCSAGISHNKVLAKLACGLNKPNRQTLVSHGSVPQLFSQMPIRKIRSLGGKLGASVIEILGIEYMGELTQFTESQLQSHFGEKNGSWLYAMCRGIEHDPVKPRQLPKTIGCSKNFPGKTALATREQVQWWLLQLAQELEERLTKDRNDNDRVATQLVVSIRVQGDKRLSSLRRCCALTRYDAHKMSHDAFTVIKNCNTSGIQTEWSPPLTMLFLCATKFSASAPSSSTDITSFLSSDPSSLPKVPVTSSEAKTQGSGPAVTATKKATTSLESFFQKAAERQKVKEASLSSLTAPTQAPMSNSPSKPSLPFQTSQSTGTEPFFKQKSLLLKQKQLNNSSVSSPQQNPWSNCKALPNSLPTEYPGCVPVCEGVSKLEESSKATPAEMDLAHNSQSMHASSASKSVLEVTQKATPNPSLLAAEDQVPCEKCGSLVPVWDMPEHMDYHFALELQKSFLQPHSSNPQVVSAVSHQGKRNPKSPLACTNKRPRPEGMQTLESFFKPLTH
#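 Pol eta (10 nM) was preincubated with compounds for 15 min at room temperature, after which fluorescent replication substrate (50 nM final) was added to start the reaction. Fluorescence was read kinetically at 0 and 10 min.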
# Pol kappa inh = inhibitors of human DNA polymerase kappa. AID 588579. Q9UBT6. Potency, µM (doses to about 107 µM), for inactives: at the highest dose activity, negative = inhibition, most hits filed as inhibitors. 400,000 tested, 0.53% active. purified Pol kappa, fluorescent DNA synthesis assay, 10 min; also: % is scaled to controls: 0 for no effect and ±100 for the full control effect
#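 Activity was followed as the change in fluorescence between reads at 0 and 10 min after starting the reaction with 50 nM substrate. Beforehand, 10 nM polymerase had been preincubated with compound for 15 min at room temperature.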
# POLI inh = DNA polymerase iota (human) inhibition; Q9UNA4; Pol iota fluorescent replication assay, 10 min; Potency, µM (titrated, usually from 115 µM), for inactives: at the highest dose activity, negative = inhibition, usual class: inhibitors; 390,000 tested, 1% active; AID 588590
#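 Pol iota at 10 nM preincubated 15 min with compounds at room temperature; reaction started with fluorescent substrate, 50 nM final. Fluorescence read kinetically at 0 and 10 min; buffer-only wells as negative control.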
# FEN1 inhibitor = inhibitors of human flap endonuclease 1; P39748; Recombinant FEN1 flap cleavage, fluorescence, 15 min; Potency, µM (series often up to 114 µM), inactives show top-dose activity change, negative = inhibition, hits mostly inhibitors; 390,000 tested, 0.35% active; AID 588795; also: % is scaled to controls: 0 for no effect and ±100 for the full control effect; nearly all actives have a fitted effect of over 65% in size
#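 Concentration–response screening of FEN1 (10 nM): 15 min compound preincubation at room temperature, reaction started with 50 nM substrate and read at 0 and 15 min. Corrected, normalized data were fitted by a four-parameter Hill equation.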
# Pol beta inh = inhibitors of human DNA polymerase beta | P06746 | Pol beta primer extension/strand displacement, fluorescence kinetic | Potency, µM (series often up to 114 µM), inactives show at the top dose activity change, negative = inhibition, usual class: inhibitors | 340,000 tested, 1.3% active | AID 485314; also: % is scaled to controls: 0 for no effect and ±100 for the full control effect
#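 Pol beta (10 nM) was preincubated with compound for 15 min at room temperature. The reaction was then started with 50 nM substrate and read immediately and after a further 10 min at room temperature.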
# * = called active by the depositor; i = inactive; ? = inconclusive; nt = no result shown; [ ] = another dose, or the depositor's remark. Calls follow the shape of the dose curve; as a rule, active = well fitted curve in the direction sought with a large enough effect; inconclusive = small, poorly fitted or top-dose-only effect, or another doubt; inactive = no such curve, though single readings can be large; an effect the other way counts as inactive or inconclusive. Potency is read from the fitted curve at half-maximal effect.
SMILES,PGK inhibitor,Pol eta inh,Pol kappa inh,POLI inh,FEN1 inhibitor,Pol beta inh
O=C(CSc1ccccc1)N1CCN(S(=O)(=O)c2ccccc2F)CC1,1%,?,-39%,50µM*,4%,45µM*
CCC1CCCCN1C(=O)CCS(=O)(=O)c1cc2c(cc1C)NC(=O)CO2 (stereo unspecified),-10%,-17%,5%,30%,-9%,10%
Cc1ccc(Nc2nnc(SCC(=O)NCc3ccco3)s2)cc1,-2%,?,?,-21%,-2%,10µM*
CCOc1ccc(CCNC(=O)c2nnn(CC(=O)Nc3ccc(C)cc3)c2N)cc1OCC,-10%,-1%,?,?,-7%,25µM*
O=C1ON=C(c2ccccc2)/C1=C\c1ccco1,12%,-4%,-19%,8%,17%,32µM*
O=C1c2c(O)cc(O)cc2O[C@H](c2ccc(O)c(O)c2)[C@H]1O,-1%,4%,?,79µM*,?,3.2µM*
CC[C@@]1(c2ccccc2)NC(=O)N(C)C1=O,nt,nt,-1%[60.1 µM],nt,nt,nt
S=c1[nH]nc(-c2ccccc2Cl)n1/N=C/C=C/c1ccco1,-3%,50µM*,79µM*,?,-17%,20µM*
O=C(COc1ccc(S(=O)(=O)N2CCOCC2)cc1)N1CCOCC1,-3%,-6%,-14%,27%,-2%,nt
O=S(=O)(c1ccc2c(c1)OCO2)N1CCN(c2nc(-c3cccs3)nc3ccccc23)CC1,nt,nt,-2%,11%,12%,nt
O=C(Nc1nc2c(s1)CCCC2)c1ccc(Br)s1,-2%,-9%,-6%,79µM*,-14%,-1%
Cc1ccc(C)c(N(C)C(=O)C2CCN(S(=O)(=O)c3cccc4nsnc34)CC2)c1,-4%,-11%,-2%,-21%,-2%,0%
CCCCCCCCNc1ccc(/C=C/c2ccnc3ccccc23)cc1,nt,nt,?,?,-33%,nt
CCNC(=O)c1nn(-c2ccccc2C)nc1CO,i,-18%,1%,26%,0%,29%
CCOC(=O)c1c(NC(=O)C2C3C=CC(C3)C2(C)C(=O)O)sc2c1CCCC2 (stereo unspecified),?,20µM*,?,-31%,-10%,22µM*
COc1ccc(-c2nc3ccccc3s2)cc1NC(=O)c1cccc(F)c1,i,-29%,-4%[60.1 µM],?,?,13µM*
COc1ccc(-n2cccc2/C=C2/NC(=O)N(c3cccc(Cl)c3)C2=O)cc1,-2%,-1%,-2%,18%,2%,18%
CC(C)n1c(=O)c2c(O)cc(=O)oc2c2ccccc21,-3%,-29%,?,?,?,18µM*
Cc1ccc(-n2ncc(C(=O)NCCCN3CCCCC3)c2C2CCN(C(=O)OC(C)(C)C)CC2)cc1,11%,-10%,-5%,14%,-2%,28%
O=C(N/N=C/c1ccccc1C(=O)O)c1cc(-c2ccc3c4c(cccc24)CC3)n[nH]1,-6%,?,-4%,56%,-24%,56µM*
CCCCN1C(=O)C(=O)N(CC(=O)Nc2sc(CC)cc2C(=O)OCC)C1=O,-5%,1%,-6%,79µM*,-7%,nt
COc1ccc(C2COc3cc(O)ccc3C2)c(OC)c1O (stereo unspecified),-4%,0%,9%,79µM*,-5%,nt
Cc1c(Cl)cccc1NC(=O)Cn1nnc(C(=O)NCc2cccs2)c1N,-9%,79µM*,-26%,89µM*,3%,?
CSc1cccc(NC(=O)CN(Cc2ccc(Cl)cc2)S(C)(=O)=O)c1,-2%,-3%,-10%,89µM*,-22%,-4%
Cc1ccc(-c2c(C(=O)N/N=C/c3cccnc3)nnn2-c2nonc2N)cc1,-3%,-11%,1%,14%,12%,1%
SMILES,PGK inhibitor,Pol eta inh,Pol kappa inh,POLI inh,FEN1 inhibitor,Pol beta inh
CCOC(=O)CNC(=O)Nc1nnc(-c2ccc(OCC)cc2)o1,-9%,7%,-5%,29%,0%,79µM*
COc1cc(CCC(=O)OCC(=O)Nc2ncc(Cl)cc2Cl)cc(OC)c1OC,-5%,11µM*,-26%,?,7%,79µM*
COc1ccc(Cl)cc1NC(=O)CSc1nc2sccc2c(=O)[nH]1,-11%,-29%,-16%,3%,-14%,56µM*
CN(C)c1ccc(/C=C/c2sc3ccccc3[n+]2CCCCI)cc1,nt,nt,50µM*,79µM*,?,nt
COc1cc2nc(N3CCCN(C)CC3)nc(Nc3ccncc3)c2cc1OC,nt,nt,-18%,20µM*,14µM*,nt
Cn1nnc2c(NCc3ccco3)ncnc21,nt,nt,7%,3%,-5%,nt
O=C(Cn1cnc2c(oc3ccccc32)c1=O)Nc1ccc(F)cc1F,-1%,-5%,-18%,-2%,0%,7%
CC1CCN(S(=O)(=O)c2ccc(NC(=O)c3ccccc3F)cc2)CC1,i,-12%,-8%,54%,-16%,6%
CN(C)c1ccc(N=Cc2ccnc3ccccc23)cc1,nt,nt,2%,?,45µM*,nt
CN(C)C(CNC(=O)CCOc1ccccc1)c1ccco1 (stereo unspecified),0%,?,79µM*,32µM*,-13%,?
CCCCC(=O)NC(=S)Nc1cccc(C(=O)O)c1,6%,-23%,-13%,1%,14%,6%
